# According to PubChem BioAssay (NCI):
# Where “and” joins values, the source holds several entries; their conditions need not be identical. Equal entries are not always repeated. Compounds without any hit were thinned out: in the full panel of roughly 79,000, 15% have a hit. Where a structure was tested more than once in an assay, its records may differ in their call. Calls of active or inactive are those of the source. Rule as the data show it: active = growth inhibition above about 70%; inactive = the rest.
# What was measured:
# [1] = NCI Yeast Anticancer Drug Screen. Data for the mec2-1 strain (AID 157); settings: S. cerevisiae mec2-1 strain, stronger effect = higher value
# Method in brief: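 Mutant yeast (mec2-1) grown with compound; growth inhibition relative to vehicle control reported.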
# [2] = NCI Yeast Anticancer Drug Screen. Data for the rad14 strain (AID 159);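 also: 0% = growth of vehicle-treated control cultures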; settings: S. cerevisiae rad14 strain growth inhibition, stronger effect = higher value
# Method in brief: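 Here, inhibition of yeast growth was measured after compound exposure, using a strain with a genetic defect in DNA damage repair and vehicle-treated cultures as the reference.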
# [3] = NCI Yeast Anticancer Drug Screen. Data for the sgs1 mgt1 strain (AID 161);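 also: 0% = growth of cultures given vehicle only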; settings: S. cerevisiae sgs1 mgt1 strain, stronger effect = higher value
# Method in brief: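 This yeast growth screen uses a strain with defined DNA-repair lesions; compound-treated growth is compared with vehicle-treated growth.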
# [4] = NCI Yeast Anticancer Drug Screen. Data for the CLN2oe strain (AID 163);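 also: 0% = growth of vehicle-only control cultures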; settings: S. cerevisiae CLN2oe strain, stronger effect = higher value
# Method in brief: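 Compounds are applied to yeast harbouring a defined cell-cycle control change; reduced growth compared with vehicle-treated controls gives the value.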
# [5] = NCI Yeast Anticancer Drug Screen. Data for the cln2 rad14 strain (AID 165);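 also: 0% = growth equal to vehicle treated cultures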; settings: S. cerevisiae cln2 rad14 strain, stronger effect = higher value
# Method in brief: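 Readout is yeast growth inhibition versus vehicle-treated controls, using a strain with cln2 and rad14 alterations exposed to compound.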
# [6] = NCI Yeast Anticancer Drug Screen. Data for the bub3 strain (AID 167); settings: S. cerevisiae bub3 mutant strain, stronger effect = higher value
# Method in brief: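 Whole-cell yeast assay. The mutant strain was incubated with compounds, and growth inhibition was determined by comparison with vehicle-treated cells.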
# [7] = NCI Yeast Anticancer Drug Screen. Data for the sgs1 strain (AID 173);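 also: 0% = growth of vehicle-only control cultures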; settings: S. cerevisiae sgs1 mutant, stronger effect = higher value
# Method in brief: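 Each compound was added to cultures of the altered yeast strain. Growth was recorded, and inhibition was derived by comparison with vehicle controls.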
# [8] = NCI Yeast Anticancer Drug Screen. Data for the mlh1 rad18 strain (AID 175); settings: S. cerevisiae mlh1 rad18 strain growth inhibition, stronger effect = higher value
# Method in brief: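 Genetically defined yeast (DNA repair-deficient) exposed to compounds; growth inhibition determined relative to vehicle.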
# [9] = NCI Yeast Anticancer Drug Screen. Data for the rad18 strain (AID 177); settings: S. cerevisiae rad18 mutant growth inhibition, stronger effect = higher value
# Method in brief: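 Vehicle-treated cultures served as the baseline for scoring compound-induced growth inhibition in DNA-repair-mutant yeast.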
# [10] = NCI Yeast Anticancer Drug Screen. Data for the rad52 strain (AID 147);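 also: 0% = growth of vehicle-treated control cultures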; settings: S. cerevisiae rad52 mutant growth inhibition, stronger effect = higher value
# Method in brief: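 The repair-mutant yeast strain was incubated with compounds, then growth was read and inhibition derived relative to vehicle.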
# [11] = NCI Yeast Anticancer Drug Screen. Data for the wt1 strain (AID 149);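 also: 0% = growth of vehicle-treated wt1 cultures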; settings: S. cerevisiae wt1 strain (SPY 50644) growth inhibition, stronger effect = higher value
# Method in brief: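 Measured: growth of wt1 yeast under compound versus vehicle treatment, reported as inhibition.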
# [12] = NCI Yeast Anticancer Drug Screen. Data for the rad50EPP+ strain (AID 151);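 also: 0% = growth of vehicle-treated control cultures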; settings: S. cerevisiae rad50 mutant strain, stronger effect = higher value
# Method in brief: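 Vehicle-normalised growth inhibition; rad50EPP+ yeast strain, altered in DNA damage repair, compound-treated.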
# [13] = NCI Yeast Anticancer Drug Screen. Data for the rad50 strain (AID 155);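 also: 0% = growth of vehicle-only cultures of the same strain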; settings: S. cerevisiae rad50 strain growth inhibition, stronger effect = higher value
# Method in brief: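 Growth of the mutant yeast was measured after compound exposure and referenced to vehicle-treated cultures.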
# [14] = NCI Yeast Anticancer Drug Screen. Data for the wt2 strain (AID 169);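 also: 0% = growth of vehicle-treated yeast cultures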; settings: S. cerevisiae wt2 strain growth inhibition, stronger effect = higher value
# Method in brief: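 Against vehicle-treated controls, the growth of yeast exposed to each compound was compared, and the inhibition was recorded.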
# [15] = at 5.0 µM (retest, dose inferred, filed as 0.5)
# [16] = at 50.0 µM (retest, dose inferred, filed as 5.0)
smiles,measurement,setting,value
CCN(CC)CC(O)c1cc(-c2ccc(Cl)cc2)nc2c(-c3ccccc3)cccc12 (stereo unspecified),growth inhibition,[1]; at 100.0 µM,96% (active)
same,growth inhibition,[2]; at 1.2 µM,-2% (inactive)
same,growth inhibition,[2]; at 3.7 µM,4% (inactive)
same,growth inhibition,[2]; at 11.0 µM,99% (active)
same,growth inhibition,[2]; at 33.0 µM,98% (active)
same,growth inhibition,[2]; at 100.0 µM,95% (active)
same,growth inhibition,[3]; [15],41% (inactive)
same,growth inhibition,[3]; [16],97% (active)
same,growth inhibition,[3]; at 50.0 µM,97.7% (active)
same,growth inhibition,[4]; at 1.2 µM,0% (inactive)
same,growth inhibition,[4]; at 3.7 µM,2% (inactive)
same,growth inhibition,[4]; at 11.0 µM,98% (active)
same,growth inhibition,[4]; at 33.0 µM,97% (active)
same,growth inhibition,[4]; at 100.0 µM,94% (active)
same,growth inhibition,[5]; [15],6% (inactive)
same,growth inhibition,[5]; [16],91% (active)
same,growth inhibition,[5]; at 50.0 µM,8.2% (inactive)
same,growth inhibition,[6]; at 1.2 µM,1% (inactive)
same,growth inhibition,[6]; at 3.7 µM,-5% (inactive)
same,growth inhibition,[6]; [15],22% (inactive)
same,growth inhibition,[6]; at 11.0 µM,98% (active)
same,growth inhibition,[6]; at 33.0 µM,97% (active)
same,growth inhibition,[6]; [16],95% (active)
same,growth inhibition,[6]; at 50.0 µM,46.3% (inactive)
same,growth inhibition,[6]; at 100.0 µM,92% (active)
same,growth inhibition,[7]; at 1.2 µM,-1% (inactive)
same,growth inhibition,[7]; at 3.7 µM,3% (inactive)
same,growth inhibition,[7]; at 11.0 µM,98% (active)
same,growth inhibition,[7]; at 33.0 µM,98% (active)
same,growth inhibition,[7]; at 100.0 µM,96% (active)
same,growth inhibition,[8]; [15],59% (inactive)
same,growth inhibition,[8]; [16],96% (active)
same,growth inhibition,[8]; at 50.0 µM,99.2% (active)
same,growth inhibition,[9]; at 1.2 µM,-2% (inactive)
same,growth inhibition,[9]; at 3.7 µM,-1% (inactive)
same,growth inhibition,[9]; at 11.0 µM,98% (active)
same,growth inhibition,[9]; at 33.0 µM,98% (active)
same,growth inhibition,[9]; at 100.0 µM,95% (active)
CN(C)c1ccc(/C=C/c2ccnc3ccccc23)cc1N,growth inhibition,[10]; at 1.2 µM,-6% (inactive)
same,growth inhibition,[10]; at 3.7 µM,-8% (inactive)
same,growth inhibition,[10]; at 11.0 µM,-10% (inactive)
same,growth inhibition,[10]; at 33.0 µM,-5% (inactive)
same,growth inhibition,[10]; at 100.0 µM,5% (inactive)
same,growth inhibition,[11]; at 1.2 µM,-2% (inactive)
same,growth inhibition,[11]; at 3.7 µM,-4% (inactive)
same,growth inhibition,[11]; at 11.0 µM,-9% (inactive)
same,growth inhibition,[11]; at 33.0 µM,-15% (inactive)
same,growth inhibition,[11]; at 100.0 µM,-7% (inactive)
same,growth inhibition,[12]; at 1.2 µM,-7% (inactive)
same,growth inhibition,[12]; at 3.7 µM,-4% (inactive)
same,growth inhibition,[12]; at 11.0 µM,5% (inactive)
same,growth inhibition,[12]; at 33.0 µM,29% (inactive)
same,growth inhibition,[12]; at 100.0 µM,56% (inactive)
same,growth inhibition,[13]; at 1.2 µM,-5% (inactive)
same,growth inhibition,[13]; at 3.7 µM,-10% (inactive)
same,growth inhibition,[13]; [15],-25% (inactive) and -10% (inactive)
same,growth inhibition,[13]; at 11.0 µM,-13% (inactive)
same,growth inhibition,[13]; at 33.0 µM,5% (inactive)
same,growth inhibition,[13]; [16],-13% (inactive) and 77% (active)
same,growth inhibition,[13]; at 50.0 µM,2.85% (inactive) and -9.8% (inactive)
same,growth inhibition,[13]; at 100.0 µM,17% (inactive)
same,growth inhibition,[1]; at 1.2 µM,-6% (inactive)
same,growth inhibition,[1]; at 3.7 µM,-6% (inactive)
same,growth inhibition,[1]; [15],-1% (inactive) and 4% (inactive)
same,growth inhibition,[1]; at 11.0 µM,-7% (inactive)
same,growth inhibition,[1]; at 33.0 µM,-4% (inactive)
same,growth inhibition,[1]; [16],-6% (inactive) and 94% (active)
same,growth inhibition,[1]; at 50.0 µM,32.1% (inactive) and -2.55% (inactive)
same,growth inhibition,[1]; at 100.0 µM,14% (inactive)
same,growth inhibition,[2]; at 1.2 µM,-7% (inactive)
same,growth inhibition,[2]; at 3.7 µM,-7% (inactive)
same,growth inhibition,[2]; at 11.0 µM,-8% (inactive)
same,growth inhibition,[2]; at 33.0 µM,3% (inactive)
same,growth inhibition,[2]; at 100.0 µM,17% (inactive)
same,growth inhibition,[3]; [15],-8% (inactive) and -6% (inactive)
same,growth inhibition,[3]; [16],43% (inactive) and 95% (active)
same,growth inhibition,[3]; at 50.0 µM,64.8% (inactive) and 1.25% (inactive)
same,growth inhibition,[4]; at 1.2 µM,-1% (inactive)
same,growth inhibition,[4]; at 3.7 µM,-5% (inactive)
same,growth inhibition,[4]; at 11.0 µM,-19% (inactive)
same,growth inhibition,[4]; at 33.0 µM,-16% (inactive)
same,growth inhibition,[4]; at 100.0 µM,-4% (inactive)
same,growth inhibition,[5]; [15],-6% (inactive) and -8% (inactive)
same,growth inhibition,[5]; [16],7% (inactive) and 40% (inactive)
same,growth inhibition,[5]; at 50.0 µM,-28.1% (inactive) and -22.4% (inactive)
same,growth inhibition,[6]; at 1.2 µM,-5% (inactive)
same,growth inhibition,[6]; at 3.7 µM,-5% (inactive)
same,growth inhibition,[6]; [15],3% (inactive) and -7% (inactive)
same,growth inhibition,[6]; at 11.0 µM,-8% (inactive)
same,growth inhibition,[6]; at 33.0 µM,-6% (inactive)
same,growth inhibition,[6]; [16],5% (inactive) and 89% (active)
same,growth inhibition,[6]; at 50.0 µM,81.6% (active) and -6.75% (inactive)
same,growth inhibition,[6]; at 100.0 µM,20% (inactive)
same,growth inhibition,[14]; at 1.2 µM,-5% (inactive)
same,growth inhibition,[14]; at 3.7 µM,-8% (inactive)
same,growth inhibition,[14]; at 11.0 µM,-10% (inactive)
same,growth inhibition,[14]; at 33.0 µM,6% (inactive)
same,growth inhibition,[14]; at 100.0 µM,52% (inactive)
same,growth inhibition,[7]; at 1.2 µM,-3% (inactive)
same,growth inhibition,[7]; at 3.7 µM,-2% (inactive)
same,growth inhibition,[7]; at 11.0 µM,-3% (inactive)
same,growth inhibition,[7]; at 33.0 µM,20% (inactive)
same,growth inhibition,[7]; at 100.0 µM,64% (inactive)
same,growth inhibition,[8]; [15],-12% (inactive) and 5% (inactive)
same,growth inhibition,[8]; [16],13% (inactive) and 97% (active)
same,growth inhibition,[8]; at 50.0 µM,81.8% (active) and 0.6% (inactive)
same,growth inhibition,[9]; at 1.2 µM,-4% (inactive)
same,growth inhibition,[9]; at 3.7 µM,-3% (inactive)
same,growth inhibition,[9]; at 11.0 µM,-8% (inactive)
same,growth inhibition,[9]; at 33.0 µM,11% (inactive)
same,growth inhibition,[9]; at 100.0 µM,32% (inactive)
